# Measured values: PubChem BioAssay AID598 (SRMLSC, 2007)
# In all, about 85,000 compounds went through this assay and about 5,100 (6%) were called active.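 How the source made its calls: active means viability at or below 40%; inactive means viability above 40%.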 This excerpt belongs to a sample that is enriched for actives.
# Assay: H69AR cell viability reduction – human, 86K library, primary screen (AID 598);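 further: multidrug resistant small cell line overexpressing MRP-1 efflux transporter; 100% = mean luminescence of untreated control wells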
# Details: H69AR lung tumor viability, ATP luminescence, 72 h; at 10 µM; stronger effect = lower value
row,Compound,viability
1,CCOc1ccc(C(=O)NC2CCN(C(=O)Nc3ccccc3OC)CC2)cc1,79% (inactive)
2,C=CCNC(=O)c1cc2nc(C3CC3)cc(C(F)F)n2n1,91.1% (inactive)
3,COC(=O)CCSc1cc([N+](=O)[O-])cc2c1c(C1OCCS1)nn2-c1ccccc1 (stereo not given),98.2% (inactive)
4,O=C(Nc1ccc(S(=O)(=O)N2CCc3ccccc3C2)cc1)c1ccccc1,69% (inactive)
5,CC(C)c1ccc(-c2noc(C3CCCN(S(C)(=O)=O)C3)n2)cc1 (stereo not given),106% (inactive)
6,CC1CC(C)CN(CC(=O)N2c3ccccc3CCc3ccccc32)C1 (stereo not given),82.7% (inactive)
7,N=c1c2c(-c3ccccc3)c(-c3ccccc3)n(Cc3ccccc3)c2ncn1CCCO,0.82% (active)
8,CN(C)c1nc(N)nc(CSc2ccccn2)n1,91% (inactive)
9,Cc1ccccc1-n1nc(C)c2cc(C(=O)NC3CC3)sc21,66.4% (inactive)
10,COc1ccc(-c2cc(C(F)(F)F)nc(S(C)(=O)=O)n2)cc1OC,1.78% (active)
11,Cc1nc2c(c(=O)n1Cc1ccco1)c1nc3ccccc3nc1n2Cc1ccccc1,11.2% (active)
12,COc1ccc(N2CCN(CCNC(=O)CCN3C(=O)COc4ccccc43)CC2)cc1,86.1% (inactive)
13,CCOC(=O)Cc1csc(NC(=O)CSc2nnc(-c3cccnc3)n2Cc2ccco2)n1,100% (inactive)
14,O=C(Nc1ccc(-c2nnc(-c3ccccc3)o2)cc1)C1CCCO1 (stereo not given),86% (inactive)
15,O=C(c1cccc(C(=O)N2CCN(c3ccc(F)cc3)CC2)c1)N1CCN(c2ccc(F)cc2)CC1,70.1% (inactive)
16,Cc1cc(NC(=O)c2cc(-c3cccs3)on2)nn1Cc1ccc(Cl)cc1,26.1% (active)
17,Cc1ccc(OCC(O)CN2CCN(CC(O)COc3ccc(C)cc3Cl)CC2)c(Cl)c1 (stereo not given),1.96% (active)
18,O=C(CN1CCCCCC1)N1c2ccccc2Sc2ccc(C(F)(F)F)cc21,36.8% (active)
19,OC(c1ccccc1)c1nccn1Cc1ccccc1 (stereo not given),94.2% (inactive)
20,CC(NC(=O)CSc1nc2c(cc1C#N)CN(C)CC2)c1ccccc1 (stereo not given),15.6% (active)
21,CC(C)(C)c1nc2ccccc2c(=O)n1N1C(=O)c2ccccc2C1=O,63.5% (inactive)
22,Cc1ccc(OCC(=O)N/N=C\c2ccco2)c(C)c1,93.4% (inactive)

row,Compound,viability
1,COC(=O)c1ccc(CSc2nnc(NC(C)C)s2)cc1,98.2% (inactive)
2,C=C(Cl)COC(=O)C1C2C=CC(C2)C1C(=O)O (stereo not given),101% (inactive)
3,COc1ccc([N+](=O)[O-])cc1C1NN=C(c2cccc3ccccc23)S1 (stereo not given),27.1% (active)
4,COc1ccccc1NC1=NC2(CCCC2)N=C(N)N1,91.5% (inactive)
5,CCOC(=O)N1CCN(CC(=O)Nc2cc(C)nn2-c2nc3ccccc3s2)CC1,4.45% (active)
6,O=C(N/N=C/C=C/c1ccccc1)C1CC1(c1ccccc1)c1ccccc1 (stereo not given),98.1% (inactive)
7,CCOC(=O)N1CCN(C(c2cccnc2)c2ccc3cccnc3c2O)CC1 (stereo not given),35.2% (active)
8,O=C1CCCc2nn(-c3ccccc3)nc21,87.6% (inactive)
9,COc1cc2c(cc1OC)C(C(C)C)=NC(C)(C)C2,88.9% (inactive)
10,COc1ccccc1N1CCN(C(=O)CN(Cc2ccc(Cl)cc2)S(C)(=O)=O)CC1,86.8% (inactive)
11,CCOc1cc(C(=S)N2CCOCC2)ccc1O,85.1% (inactive)
12,COCCCn1c(SCC(=O)Nc2ccccc2)nnc1-c1ccncc1,95.9% (inactive)
13,CCOc1ccc(N=C2NC(=O)S/C2=C\c2ccc(O)cc2)cc1,47.5% (inactive)
14,c1ccc(-n2ncc3c2ncn2c(CSc4nc5ccccc5s4)nnc32)cc1,5.83% (active)
15,CCC1(CC)Cc2ccccc2-c2nc3ccccc3c(=O)n21,88.7% (inactive)
16,CCOC(=O)c1cnc(SC)nc1Sc1ccc(Cl)cc1Cl,85.4% (inactive)
17,Cc1cc(C)n(-c2cc(Oc3ccccc3)ncn2)n1,100% (inactive)
18,COc1ccccc1N1CCN(C(=O)c2cc3c(-c4ccc(Cl)cc4)nn(C)c3s2)CC1,79.4% (inactive)
19,CN(Cc1nc2ccccc2c(=O)[nH]1)Cc1cc(=O)oc2ccc3ccccc3c12,91% (inactive)
20,Cc1cc(=O)[nH]c(SCc2cccc(F)c2)n1,106% (inactive)
21,CCOC(=O)c1cnn(Cc2ccccc2Cl)c1N,96.2% (inactive)
22,CC(C)CCSc1ncnc2c1oc1nc3c(cc12)COC(C)(C)C3,68.6% (inactive)

row,Compound,viability
1,COc1ccc(C)cc1NC(=O)CCS(=O)(=O)c1cccc2nonc12,89% (inactive)
2,COc1ccc(C(=O)Nc2ccc(F)cc2F)cc1,94.2% (inactive)
3,Cc1ccc(S(=O)(=O)NCC(C)NS(C)(=O)=O)cc1 (stereo not given),95.2% (inactive)
4,Cc1cc(O)cc(O)c1C(=O)Cc1cnn(-c2ccccc2)c1,79.8% (inactive)
5,COC(=O)CSc1nc(C)c2ccc(OC)cc2n1,86.5% (inactive)
6,CCC(=O)NCCc1nc2ccccc2n1CC,95.2% (inactive)
7,CCOC(=O)c1[nH]c2c(c1C)C(=O)CC(c1ccc(N(C)C)cc1)C2 (stereo not given),100% (inactive)
8,CN1CCN(C(=O)Cn2c(C(F)(F)F)nc3ccccc32)CC1,96.4% (inactive)
9,O=S(=O)(NCCc1ccccc1)c1ccccc1,103% (inactive)
10,O=C(O)CSCC(=O)Nc1cccc(C(F)(F)F)c1,96.6% (inactive)
11,O=C(Nc1ccccc1N1CCN(C(=O)c2ccccc2)CC1)c1ccc2c(c1)OCO2,81.8% (inactive)
12,CC(=O)c1sc(NC(=O)c2ccc(C)cc2)nc1C,80% (inactive)
13,CCOC(=O)c1c(C)nc2c(c1C)c(=O)oc1ccccc12,98.3% (inactive)
14,O=c1oc2cc(O)ccc2cc1-c1ccc(F)cc1,88.7% (inactive)
15,O=C(CCS(=O)(=O)c1cccc2nsnc12)N1CCN(c2ccccc2F)CC1,91% (inactive)
16,CCCCOC(=O)Cn1c(=N)n(CCN(CC)CC)c2ccccc21,91.2% (inactive)
17,CCCNC(=O)c1ccccc1NC(=O)CSCc1ccc(OC)cc1,83.9% (inactive)
18,C=CCn1c(SCC(=O)Nc2nc3ccccc3s2)nnc1-c1ccccc1O,27.4% (active)
19,Nc1nonc1-c1nc2ccccc2n1CCC(=O)O,109% (inactive)
20,Cc1ccccc1NC(=O)NCc1ccco1,99.6% (inactive)
21,CCOC(=O)CSc1nc2ccc(C)cc2[nH]1,89.4% (inactive)
